Experimental data as given in PubChem BioAssay AID1159580 (chemical genetic matrix, 2015).
Where “and” joins values, the source holds several entries; their conditions need not be identical. Identical values can stand only once. Out of some 5,500 compounds screened, about 2,000 (36%) were called active. Another 18% or so got no clear call; they are omitted. No stated cut-off is given here; in the data, active means normalized growth mostly below about 0.91 (no sharp cut-off); inconclusive means no clear call, values can overlap the other calls; inactive means mostly above about 0.92. The list shows a part of the results.

Test: chemical genetic growth profiling, strain panel (AID 1159580);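 further: tested at 20 µM; growth read once vehicle control cultures reached saturation at 30 °C; 1 = growth at the plate median or of vehicle wells; lower values mean less growth of the strain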
Conditions: S. cerevisiae deletion strains, growth OD

Measured: normalized growth

CCCC1O[C@@H]2CC3C4CCC5=CC(=O)C=CC5(C)C4[C@@H](O)CC3(C)[C@]2(C(=O)CO)O1 (stereo partly specified)
inactive: locus YAL013W, strain DEP1, active compounds read low 1 | locus YAL021C, strain ccr4, active compounds read low 1.01 | locus YAL026C, strain drs2, active compounds read low 1.01 | locus YAL030W, strain snc1, active compounds read low 1.01 | locus YBL061C, strain skt5, active compounds read low 1 | locus YBR009C, strain hhf1, active compounds read low 0.995 | locus YBR021W, strain FUR4, active compounds read low 1 | locus YBR023C, strain chs3, active compounds read low 1.02 | locus YBR171W, strain sec66, active compounds read low 1.01 | locus YBR229C, strain ROT2, active compounds read low 1 | locus YBR231C, strain swc5, active compounds read low 1 | locus YBR279W, strain paf1, active compounds read low 1.01 | locus YCL011C, strain gbp2, active compounds read low 0.996 | locus YCL016C, strain dcc1, active compounds read low 1.01 | locus YCL029C, strain bik1, active compounds read low 1.01 | locus YCL069W, strain vba3, active compounds read low 1.01 | locus YCR088W, strain abp1, active compounds read low 1.01 | locus YDL005C, strain med2, active compounds read low 0.985 | locus YDL035C, strain GPR1, active compounds read low 0.994 | locus YDL040C, strain nat1, active compounds read low 1.01 | locus YDL074C, strain BRE1, active compounds read low 1 | locus YDL101C, strain DUN1, active compounds read low 1.01 | locus YDL134C, strain PPH21, active compounds read low 1 | locus YDL185W, strain tfp1, active compounds read low 1.01 | locus YDL192W, strain arf1, active compounds read low 1.02 | locus YDR001C, strain nth1, active compounds read low 0.993 | locus YDR069C, strain doa4, active compounds read low 1 | locus YDR101C, strain arx1, active compounds read low 1.01 | locus YDR137W, strain rgp1, active compounds read low 0.989 | locus YDR150W, strain NUM1, active compounds read low 0.997 | locus YDR159W, strain sac3, active compounds read low 0.972 | locus YDR162C, strain NBP2, active compounds read low 1 | locus YDR195W, strain ref2 0.971 | locus YDR297W, strain sur2, active compounds read low 1.01 | locus YDR318W, strain mcm21, active compounds read low 1.03 | locus YDR334W, strain swr1, active compounds read low 1.03 | locus YDR335W, strain msn5, active compounds read low 1.01 | locus YDR388W, active compounds read low 1.02 | locus YDR392W, strain spt3, active compounds read low 1.04 | locus YDR502C, strain sam2, active compounds read low 1.02 | locus YEL003W, strain gim4, active compounds read low 1.02 | locus YEL037C, strain rad23, active compounds read low 0.995 | locus YEL061C, strain CIN8 (second series), active compounds read low 1.02 | locus YEL061C, strain CIN8, active compounds read low 1 | locus YER015W, strain faa2, active compounds read low 1.01 | locus YER016W, strain bim1, active compounds read low 1 | locus YER110C, active compounds read low 1.02 | locus YER111C, strain swi4, active compounds read low 1.02 | locus YER155C, strain BEM2 (second series), active compounds read low 1.05 | locus YER155C, strain BEM2, active compounds read low 0.989 | locus YER167W, strain BCK2, active compounds read low 1.01 | locus YFR010W, strain ubp6, active compounds read low 0.987 | locus YGL078C, strain dbp3, active compounds read low 1.01 | locus YGL086W, strain mad1, active compounds read low 1 | locus YGL167C, strain pmr1, active compounds read low 1.01 | locus YGL173C, strain kem1, active compounds read low 1 | locus YGL227W, strain vid30, active compounds read low 1 | locus YGL240W, strain doc1, active compounds read low 0.982 | locus YGL248W, strain PDE1, active compounds read low 1.01 | locus YGL253W, strain hxk2, active compounds read low 1.02 | locus YGR078C, strain PAC10, active compounds read low 0.986 | locus YGR135W, strain pre9, active compounds read low 0.998 | locus YGR229C, strain SMI1, active compounds read low 0.992 | locus YGR252W, strain gcn5, active compounds read low 1.06 | locus YHR013C, strain ard1, active compounds read low 1.03 | locus YHR027C, strain rpn1, active compounds read low 1.01 | locus YHR030C, strain SLT2, active compounds read low 1 and 1.02 | locus YHR079C, strain IRE1 (second series), active compounds read low 1.01 | locus YHR079C, strain IRE1, active compounds read low 1.01 | locus YHR094C, strain hxt1, active compounds read low 1.02 | locus YHR129C, strain ARP1, active compounds read low 1 | locus YHR142W, strain chs7, active compounds read low 1.02 | locus YHR200W, strain rpn10, active compounds read low 1.03 | locus YIL066C, strain RNR3, active compounds read low 1.01 | locus YIL073C, strain SPO22, active compounds read low 1.07 | locus YIL125W, strain kgd1, active compounds read low 0.997 | locus YIR030C, strain dcg1, active compounds read low 1.02 | locus YJL092W, strain hpr5, active compounds read low 1 | locus YJL095W, strain BCK1 (second series), active compounds read low 1.01 | locus YJL095W, strain BCK1, active compounds read low 0.994 and 1.02 | locus YJL115W, strain asf1, active compounds read low 1 | locus YJL129C, strain trk1, active compounds read low 0.98 | locus YJL134W, strain LCB3, active compounds read low 1 | locus YJL154C, strain vps35, active compounds read low 1.01 | locus YJL164C, strain tpk1, active compounds read low 1 | locus YJL166W, strain qcr8, active compounds read low 1.01 | locus YJL168C, strain set2, active compounds read low 1.02 | locus YJL187C, strain SWE1 (second series), active compounds read low 1 | locus YJL187C, strain SWE1, active compounds read low 1.02 | locus YJR043C, strain POL32, active compounds read low 1 | locus YJR066W, strain TOR1, active compounds read low 0.978
